Assay results taken from PubChem BioAssay (NCATS).
Results filed as inconclusive are left out. Where a call stands in place of a potency, no number is given. Calls of active or inactive are those of the source. Calls come from the whole dose curve; as a rule, active = well fitted inhibition curve with a large enough effect; inconclusive = small, poorly fitted or top-dose-only effect; inactive = flat fitted curve, though single readings scatter.

Molecular target: Ubiquitin carboxyl-terminal hydrolase 1 (Homo sapiens) (UniProt O94782)
Test: Inhibitors of USP1/UAF1: Pilot qHTS (AID 504865); note: nearly all actives have a fitted effect of over 35% in size
Settings: purified USP1/UAF1, Ub-rhodamine cleavage fluorescence; series mostly up to 114 µM
Method in brief: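 In 50mM HEPES pH 7.8 containing 0.5mM EDTA, 1mM TCEP, 0.1 mg/ml BSA and 0.01% Tween-20, 1nM USP1/UAF1 is exposed to compound for 15 min, then Ub-Rho (150nM final) is added and fluorescence is read over time.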
Potency is the fitted concentration of half-maximal effect.

Chain of Ubiquitin carboxyl-terminal hydrolase 1 (Homo sapiens) (O94782 whole entry, looked up): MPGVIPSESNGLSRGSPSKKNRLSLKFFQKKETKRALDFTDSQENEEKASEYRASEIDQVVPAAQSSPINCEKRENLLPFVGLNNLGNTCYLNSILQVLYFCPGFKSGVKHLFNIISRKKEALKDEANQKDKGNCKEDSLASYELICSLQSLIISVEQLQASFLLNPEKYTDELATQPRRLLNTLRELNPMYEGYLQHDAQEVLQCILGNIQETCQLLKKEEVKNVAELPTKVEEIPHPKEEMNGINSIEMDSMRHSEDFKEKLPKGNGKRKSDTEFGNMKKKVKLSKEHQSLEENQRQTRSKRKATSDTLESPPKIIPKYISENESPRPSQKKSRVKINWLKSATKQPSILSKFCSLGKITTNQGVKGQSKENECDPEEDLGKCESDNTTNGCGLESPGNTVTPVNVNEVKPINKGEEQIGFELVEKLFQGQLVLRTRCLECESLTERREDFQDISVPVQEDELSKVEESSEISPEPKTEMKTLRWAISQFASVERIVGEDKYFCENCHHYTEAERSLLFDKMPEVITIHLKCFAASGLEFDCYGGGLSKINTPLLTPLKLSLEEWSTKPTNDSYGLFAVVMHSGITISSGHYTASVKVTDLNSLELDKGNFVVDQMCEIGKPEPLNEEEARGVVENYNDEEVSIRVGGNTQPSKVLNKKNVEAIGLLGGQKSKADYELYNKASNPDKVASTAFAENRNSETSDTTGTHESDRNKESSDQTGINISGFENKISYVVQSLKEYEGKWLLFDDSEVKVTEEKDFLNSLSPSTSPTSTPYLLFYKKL

SMILES	Potency
CC(=O)[O][Al][O]C(C)=O	inactive
CC/C(=C(/CC)c1ccc(OP(=O)(O)O)cc1)c1ccc(OP(=O)(O)O)cc1	inactive
COc1ccc(C(=O)CCC(=O)O)c2ccccc12	inactive
O=C(O)CCC/C=C\C[C@@H]1[C@@H](/C=C/[C@@H](O)COc2cccc(C(F)(F)F)c2)[C@H](O)C[C@@H]1O	inactive
CN(C)CCC=C1c2ccccc2C(C)(C)c2ccccc21	56.2 µM (active)
C[N+]1(C)[C@@H]2CC(OC(=O)C(O)(c3cccs3)c3cccs3)C[C@H]1[C@@H]1O[C@@H]12 (stereo partly specified)	inactive
C[C@]12CCC(=O)C[C@@H]1CC[C@@H]1[C@@H]2CC[C@]2(C)C=CC[C@@H]12	inactive
O=C(O)CCCC/C=C(\c1ccccc1)c1cccnc1	inactive
CC(C)[C@@H](N)C(=O)O	inactive
CO[C@H]1C[C@@H]2CC[C@@H](C)[C@@](O)(O2)C(=O)C(=O)N2CCCC[C@H]2C(=O)O[C@H]([C@H](C)C[C@@H]2CC[C@@H](OC(=O)C(C)(CO)CO)[C@H](OC)C2)CC(=O)[C@H](C)/C=C(\C)[C@@H](O)[C@@H](OC)C(=O)[C@H](C)C[C@H](C)/C=C/C=C/C=C/1C	inactive
O=C1CCC(=O)N1CO	inactive
CCOC(=O)C1=C(COCCN)NC(C)=C(C(=O)OC)C1c1ccccc1Cl (stereo unspecified)	inactive
OC1OC[C@@H](O)[C@H](O)[C@@H]1O (stereo partly specified)	inactive
CS(=O)(=O)OCC(O)C(O)COS(C)(=O)=O (stereo unspecified)	inactive
CCN(CC)CCOc1ccccc1OC	inactive
O=C(O)CCC/C=C\C[C@@H]1[C@@H](/C=C/[C@@H](O)COc2cccc(Cl)c2)[C@H](O)C[C@@H]1O	inactive
